Bioassay records (PubChem)
CF NFkB block – inhibitors of cystic fibrosis induced NF-kB | 360,000 compounds, 0.86% hits | inhibition, % at 5 µM | KKLEB NF-kB-GFP reporter, PAF-induced, GFP fluorescence overnight;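 active = at least 50% inhibition at 5 µM, scaled per plate between neutral and stimulator controls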;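 also: PAF is a Pseudomonas aeruginosa culture filtrate used as stimulus; plate controls were PAF-stimulated DMSO wells for no effect and unstimulated DMSO wells for full effect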
HIF-2a inh – inhibitors of HIF-2a; 360,000 compounds, 0.72% hits; inhibition, % at 18.8 µM; 786-0 RCC cells HIF-2a reporter, luciferase luminescence, overnight;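 active = inhibition of the luminescence signal of 40% or more relative to plate controls, in a single-dose primary screen at 18.75 µM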
Peg3 promoter – reduces Peg3 promoter-driven luciferase expression in HeLa | 360,000 compounds, 1.7% hits | HeLa PEG-Prom luciferase reporter, luminescence, overnight | AID 588405 | inhibition, % at 20 µM;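 active = inhibition of at least 50% at 20 µM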
KKLEB cytotox – reduces viability of KKLEB cystic fibrosis airway cells | KKLEB CF airway cells viability, ATPlite luminescence, overnight; active compounds read low; cells stimulated with P. aeruginosa culture filtrate | activity change (cytotoxicity), % at 5 µM | 360,000 compounds, 0.36% hits | AID 602141;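 active = corrected activity change at or below -50% at 5 µM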
MITF TRPM1 inh – inhibitors of MITF-driven TRPM1 promoter in melanoma cells | 330,000 compounds, 0.83% hits | AID 488899 | SK-MEL-5 TRPM1 promoter luciferase, 24 h | inhibition, % at 12.5 µM;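 active = mean inhibition across replicates of 60% or more, whatever share of single replicates reaches that level; inconclusive = some that reach 60%, reason not given; inactive = mean inhibition across replicates below 60%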
LMP1 NFkB inh – inhibitors of Epstein-Barr LMP1-induced NF-kappaB reporter. inhibition, % at 12.5 µM. 350,000 compounds, 0.69% hits. AID 504558. LMP1-induced NF-kappaB luciferase reporter cells, luminescence; in the data active = inhibition above about 41%; inconclusive = no clear call, values can overlap the other calls;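 also: 0% = neutral control wells and 100% = reference inhibitor control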
Mdm2-MdmX confirm – Mdm2/MdmX (human) interaction inhibition, confirmed | SaOS-2 split-luciferase Mdm2/MdmX complementation, luminescence | AID 504601 | 740 compounds, 99% hits | shares compounds with HIF-2a inh | inhibition, % at 8 µM;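 active = mean inhibition of the luminescence signal across two replicates at or above 26 percent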
HIF-2a inh conf – confirmation of HIF-2a inhibitors | shares compounds with HIF-2a inh | 786-0 RCC cells, HIF-2a luciferase reporter luminescence, overnight | inhibition, % at 18.8 µM | 1,800 compounds, 56% hits | AID 651580;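 active = mean inhibition across four replicates of at least 40 percent at the single tested concentration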
HIF-1a counter – counter-screen for HIF-2a inhibitors: HIF-1a inhibition in MiaPaCa-2 cells; shares compounds with HIF-2a inh; MiaPaCa-2 HIF-1a luciferase reporter, desferoxamine, overnight; inhibition, % at 18.8 µM; 1,800 compounds, 72% hits;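 active = mean inhibition of the reporter signal across four replicates at the single tested dose of 50% or more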
An asterisk follows results filed as active; ? = inconclusive; / = no result given. Compounds with a hit are over-represented: about 3% of the library has one in this group of screens.

SMILES	CF NFkB block	HIF-2a inh	Peg3 promoter	KKLEB cytotox	MITF TRPM1 inh	LMP1 NFkB inh	Mdm2-MdmX confirm	HIF-2a inh conf	HIF-1a counter
O=C1c2ccccc2C(=Cc2cccnc2)c2ccccc21	-17	-51	-97	0	/	4	/	/	/
COC(=O)c1ccc(COc2ccccc2/C=C(\C#N)C(=O)Nc2c(C)cccc2C)cc1	42	46*	62*	-41	-4	3	/	45*	82*
CC(C)(C)c1ccc(-c2noc(CCC(=O)NCc3ccco3)n2)cc1	5	85*	-189	-5	83*	-10	/	92*	-45
CC(=O)NC(c1ccco1)c1cc(Cl)c2ccc(Cl)nc2c1O (configuration not stated)	13	12	28	2	-6	-2	/	/	/
N#CC1=C(N)Oc2n[nH]c(-c3cccs3)c2C1C1CCCCC1 (configuration not stated)	18	40*	20	-4	2	-1	/	22	4
O=C(Nc1ccccc1-c1nc2ccccc2[nH]1)c1ccc(N2C(=O)CCC2=O)cc1	19	45*	22	-26	9	-2	/	-22	10
COCC(C)n1c(C)cc(C(=O)COC(=O)c2cc(=O)[nH]c3ccccc23)c1C (configuration not stated)	4	43*	52*	-3	/	25	/	45*	36
O=C(CCN1CCN(c2ccccc2)CC1)NNC(=O)c1ccccc1	-7	2	30	0	/	-1	/	/	/
COC(=O)[C@]12CCCCC=C1N(Cc1ccco1)C(=O)[C@H](CC(=O)NCc1ccc(C)o1)C2	/	-9	/	/	/	/	/	/	/
CCNc1ncnc2[nH]ncc12	13	8	3	6	-13	7	/	/	/
COc1ccc(-c2noc(CCCC(=O)O)n2)cc1	-1	84*	9	4	66*	-4	/	94*	80*
O=C1C(=C(c2ccccc2)N2CCOCC2)Cc2ccccc21	91*	91*	108*	-7	/	64*	/	98*	105*
C[C@H]1CN([C@@H](C)CO)C(=O)c2cc(Br)cnc2O[C@H]1CN(C)C(=O)c1ccc2c(c1)OCO2	2	-6	13	-7	/	-5	/	/	/
Cc1ccc(C)c(C(=O)Cn2ncc(Cl)c(Cl)c2=O)c1	31	86*	109*	-13	75*	-98	/	13	104*
CSc1ccc(/C=C/c2ccc3cccc(O)c3n2)cc1	-5	-124	-77	-10	9	-59	/	/	/
O=c1c2c([nH]n1-c1ccccc1)C[C@@H](C1CCCCC1)O[C@H]2c1ccc(F)cc1	/	-127	/	/	/	/	/	/	/
O=C(NNC(=O)C1CCC1)c1ccc(F)cc1	-29	-2	-7	10	/	0	/	/	/
C=CS(=O)(=O)N(Cc1ccccc1Br)[C@H](CO)Cc1ccccc1	45	44*	84*	-39	17	-21	/	35	70*
O=C(O)c1cccc(CSc2nnc(-c3ccc(Cl)cc3)o2)c1	-9	70*	-40	5	12	3	/	80*	26
Cc1ccc(CNC(=O)COC(=O)CCCOc2ccc(Cl)cc2Cl)cc1	-1	62*	3	6	19	4	/	70*	57*
O=C(NCc1cccnc1)/C(=C\c1ccc(-c2ccc(Br)cc2)o1)S(=O)(=O)c1ccccc1	86*	93*	107*	-56*	100*	63*	103*	98*	106*
CCCCn1nnnc1C(c1cc2ccccc2o1)N1CCN(CC(=O)NC(C)C)CC1 (configuration not stated)	/	-1	/	/	/	/	/	/	/
COc1ccc(/C=N\n2nnc3ccccc32)cc1	1	40*	48	-19	38	36	/	72*	42
Cc1cccc(OCc2n(CC(=O)OC3CC(C)CCC3C(C)C)c3ccccc3[n+]2C)c1 (configuration not stated)	69*	96*	103*	-57*	96*	-15	102*	27	106*
COC(=O)[C@@]12C[C@@H](CC(=O)N3CCSCC3)C(=O)N(Cc3ccco3)C1=CCC(C)(C)C2	/	-14	/	/	/	/	/	/	/
SMILES	CF NFkB block	HIF-2a inh	Peg3 promoter	KKLEB cytotox	MITF TRPM1 inh	LMP1 NFkB inh	Mdm2-MdmX confirm	HIF-2a inh conf	HIF-1a counter
COC(=O)c1ccc(-c2nc(O)c(C)s2)cc1	-12	-11	-3	6	-6	3	/	/	/
Cc1ccc(S(=O)(=O)/C(=C/Cl)NC(=O)c2ccccc2)cc1	49	41*	81*	-26	33	-8	/	8	68*
Oc1ccc(C[C@@H]2CNCCN2CC2CCCCC2)cc1	8	-8	-30	11	-1	-5	/	/	/
Cc1cc(C)c2cc(C#N)c(NCCNC(=O)c3ccccn3)nc2c1	/	-4	/	/	/	/	/	/	/
c1ccc(-c2csc3ncnc(NCC4COc5ccccc5O4)c23)cc1 (configuration not stated)	28	7	27	-16	42	35	/	/	/
COc1ccc(/C=c2/sc3n(c2=O)C(c2ccccc2OC)C2=C(N=3)c3ccccc3CC2)cc1O (configuration not stated)	38	41*	41	0	34	-20	/	13	64*
Cn1cc(Cc2ccc(C(=O)NCc3ccccc3)cn2)c2ccccc21	18	-9	-1	-19	/	/	/	/	/
CCN(CC)CCOc1ccc2c(c1)C(=NO)c1cc(OCCN(CC)CC)ccc1-2	15	54*	107*	-26	103*	-65	/	33	107*
CC12CCC3c4ccc(OCC(=O)O)cc4CCC3C1CCC2=O (configuration not stated)	9	16	1	6	1	-12	/	/	/
CCOc1ccc(N(CC(=O)Nc2c(C)cc(C)cc2C)C2=NC3CS(=O)(=O)CC3S2)cc1 (configuration not stated)	-3	4	9	7	/	/	/	/	/
COc1c(Br)cc(Br)cc1/C=N/NC(=O)c1ccncc1	-9	9	18	7	-1	4	/	/	/
Cc1cccc(C)c1NC(=O)C(c1ccccc1)n1c(=O)c(-c2ccco2)nc2ccccc21 (configuration not stated)	/	7	/	/	/	/	/	/	/
